PubChem BioAssay (NCI)
“And” between values parts separate entries of the source, which are not always exact repeats. Identical values can stand only once. About 79,000 compounds went through this panel and 15% of them were active in at least one assay; those are over-represented in the sample as a whole. Values without a mark were called inactive. The source made the active and inactive calls. No stated cut-off is given here; in the data, active means growth inhibition above about 70%; inactive means the rest.

Experiments:
[1] = NCI Yeast Anticancer Drug Screen. Data for the rad50 strain (AID 155);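 further: 0% = growth of vehicle-only cultures of the same strain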; details: S. cerevisiae rad50 strain growth inhibition, hits give high values
Method in brief: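 DNA repair mutant yeast, compound exposure, growth read-out; inhibition is taken relative to vehicle.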

[2] = NCI Yeast Anticancer Drug Screen. Data for the mec2-1 strain (AID 157); details: S. cerevisiae mec2-1 strain, hits give high values
Method in brief: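 Compounds were applied to mec2-1 yeast cells. Their growth was then compared with that of vehicle-treated cultures to give growth inhibition.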

[3] = NCI Yeast Anticancer Drug Screen. Data for the sgs1 mgt1 strain (AID 161);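 further: 0% = growth of cultures given vehicle only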; details: S. cerevisiae sgs1 mgt1 strain, hits give high values
Method in brief: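 This yeast growth screen uses a strain with defined DNA-repair lesions; compound-treated growth is compared with vehicle-treated growth.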

[4] = NCI Yeast Anticancer Drug Screen. Data for the cln2 rad14 strain (AID 165);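 further: 0% = growth equal to vehicle treated cultures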; details: S. cerevisiae cln2 rad14 strain, hits give high values
Method in brief: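 Strain: cln2 rad14 yeast, altered in cell cycle control and DNA damage repair. Read-out: growth inhibition vs vehicle.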

[5] = NCI Yeast Anticancer Drug Screen. Data for the bub3 strain (AID 167); details: S. cerevisiae bub3 mutant strain, hits give high values
Method in brief: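 In this screen, a yeast mutant lacking normal mitotic checkpoint function is challenged with compound. Relative growth versus vehicle gives the inhibition value.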

[6] = NCI Yeast Anticancer Drug Screen. Data for the mlh1 rad18 strain (AID 175); details: S. cerevisiae mlh1 rad18 strain growth inhibition, hits give high values
Method in brief: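 A repair-deficient yeast strain is exposed to test compound, and growth is scored relative to vehicle-treated controls.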

[7] = at 5.0 µM (retest, dose inferred, filed as 0.5)
[8] = at 50.0 µM (retest, dose inferred, filed as 5.0)

| SMILES | growth inhibition [1, 7] | growth inhibition [1, 8] | growth inhibition ([1]; at 50.0 µM) | growth inhibition [2, 7] | growth inhibition [2, 8] | growth inhibition ([2]; at 50.0 µM) | growth inhibition [3, 7] | growth inhibition [3, 8] | growth inhibition ([3]; at 50.0 µM) | growth inhibition [4, 7] | growth inhibition [4, 8] | growth inhibition ([4]; at 50.0 µM) | growth inhibition [5, 7] | growth inhibition [5, 8] | growth inhibition ([5]; at 50.0 µM) | growth inhibition [6, 7] | growth inhibition [6, 8] | growth inhibition ([6]; at 50.0 µM) |
| --- | --- | --- | --- | --- | --- | --- | --- | --- | --- | --- | --- | --- | --- | --- | --- | --- | --- | --- |
| c1ccc(CCNCc2ccccc2)cc1 | -2% | 3% | -2.35% and 6.05% | -2% | 2% | 6.45% and 3.8% | -4% | 0% | -7.05% and -3.9% | 0% | 4% | 54% and -3.45% | 5% | 4% | -7.5% and 16.1% | 3% | 6% | 0.4% and 3.2% |
| c1ccc(P(CC[As](c2ccccc2)c2ccccc2)CC[As](c2ccccc2)c2ccccc2)cc1 | 95% (active) | 95% (active) | 89% (active) | 81% (active) | 81% (active) | 90.8% (active) | 47% | 47% | 88.5% (active) | 76% (active) | 76% (active) | 89.3% (active) | 84% (active) | 84% (active) | 90.8% (active) | 80% (active) | 80% (active) | 88.6% (active) |
| COc1cccc(C(Cc2ccc(N3C(N)=NC(N)=NC3(C)C)cc2)C(=O)Nc2ccc(S(=O)(=O)F)cc2)c1 (configuration not stated) | 8% | 96% (active) | 99.5% (active) | -139% | 99% (active) | 99.6% (active) | 1% | 99% (active) | 99.8% (active) | -1% | 92% (active) | 96.7% (active) | 1% | 98% (active) | 95% (active) | 6% | 99% (active) | 99.4% (active) |
| CS(=O)(=O)[O-].CS(=O)(=O)[O-].NC1CCCCC1N.[Pt+4] (configuration not stated) | 99% (active) | 99% (active) | 90.7% (active) | 100% (active) | 99% (active) | 91.2% (active) | 100% (active) | 99% (active) | 92% (active) | 100% (active) | 99% (active) | 90.9% (active) | 99% (active) | 99% (active) | 91.2% (active) | 99% (active) | 98% (active) | 88.3% (active) |
